High-throughput results from PubChem BioAssay.
C diff HTS: C. difficile growth inhibitors, primary screen, HTS; Clostridium difficile clinical isolate growth, OD600, 24 h; active compounds read low; growth activity, negative = inhibition, % at 16 µg/mL (by protocol); hit rate 0.25% among 86,000;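 active = mean growth activity at or below -80% and every replicate also at or below -80%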
Pf Dd2 growth: P. falciparum Dd2 growth inhibitors, primary screen, SYBR Green fluorescence, single dose replicates. 72 h; active compounds read low. activity change, % at 10 µM. hit rate 2.3% among 94,000. AID 1159554, 2015; in the data active = activity change below about -80%
Each line names hits and unclear results; the compound was inactive in the other large screens. An excerpt weighted towards active compounds, which were near 2.3% of everything screened.

OC[C@@H]1[C@@H](c2ccccc2)C2(CN(CC3CC3)C2)N1Cc1cncnc1	none
O=C(CC1CC1)N1CC2(C1)[C@H](c1ccccc1)[C@@H](CO)N2C(=O)c1cccnc1	none
COc1ccc2c3c(n(C)c2c1)[C@H](CO)N(C)CC31CCN(S(C)(=O)=O)CC1	none (no result: C diff HTS)
O=C(C[C@H]1CC[C@H]2[C@@H](COC[C@@H](O)CN2Cc2cc(F)ccc2F)O1)NCc1ccc(Oc2ccccc2)cc1	none
C[C@@H]1CCCCO[C@@H](CN(C)Cc2ccc(C(F)(F)F)cc2)[C@H](C)CN([C@H](C)CO)C(=O)c2cc(NC(=O)C3CCCCC3)ccc2O1	none
C[C@H](CO)N1C[C@H](C)[C@H](CN(C)CC2CCCCC2)Oc2ccc(NC(=O)Nc3ccc(C(F)(F)F)cc3)cc2C1=O	none
O=C(Nc1ccc2c(c1)[C@H]1C[C@H](CC(=O)N3CCc4ccccc4C3)O[C@H](CO)[C@H]1O2)NC1CCCC1	none
COc1ccc2c3c([nH]c2c1)[C@H](CO)N(C(=O)Nc1ccc(F)cc1)CC31CCN(S(=O)(=O)c2cccc(C)c2)CC1	Pf Dd2 growth -83
COc1ccccc1CN1CC2(C1)[C@H](c1ccccc1)[C@@H](CO)N2Cc1ccccc1	Pf Dd2 growth -90.0
C[C@@H]1CN([C@H](C)CO)C(=O)c2cc(NC(=O)Cc3ccccc3)ccc2O[C@@H](C)CCCCO[C@@H]1CN(C)S(=O)(=O)c1cccs1	Pf Dd2 growth -81.1
C[C@@H]1CCCCO[C@H](CN(C)C(=O)Cc2ccccc2)[C@H](C)CN([C@H](C)CO)C(=O)c2cc(NC(=O)Nc3ccccc3)ccc2O1	Pf Dd2 growth -83.7 (no result: C diff HTS)
Cc1ccc(S(=O)(=O)N(C)C[C@H]2OCCCC[C@H](C)Oc3ccc(NC(=O)C4CCCCC4)cc3C(=O)N([C@H](C)CO)C[C@@H]2C)cc1	none (no result: C diff HTS)
COc1ccc2c3c(n(C)c2c1)[C@H](CO)N(C(=O)CN(C)C)CC31CCN(Cc2nccs2)CC1	none
COc1ccc2c3c([nH]c2c1)[C@H](CO)N(C(=O)Nc1ccc(F)cc1)CC31CCN(Cc2cc(-c3ccccc3)on2)CC1	Pf Dd2 growth -87
COc1ccc(S(=O)(=O)N(C)C[C@H]2OCCCC[C@@H](C)Oc3ccc(NS(=O)(=O)c4ccc(Cl)cc4)cc3C(=O)N([C@H](C)CO)C[C@H]2C)cc1	Pf Dd2 growth -90
O=C(c1ccc(F)cc1)N1CC(=O)N2[C@H](C1)[C@@H](c1ccc(C#CC3CCCC3)cc1)[C@@H]2CO	none
C[C@@H]1CCCCO[C@H](CN(C)Cc2ccc(C(=O)Nc3ccccc3N)cc2)[C@@H](C)CN([C@H](C)CO)C(=O)c2cc(NS(=O)(=O)c3ccc(F)cc3)ccc2O1	Pf Dd2 growth inconclusive
CCC(=O)Nc1ccc2c(c1)C(=O)N(C)[C@H]1CC[C@H](CC(=O)NCc3ccc(OC)cc3)O[C@@H]1CO2	none
Cc1cccc(S(=O)(=O)N2CC[C@@H]3[C@H]2c2cc(-c4ccccc4F)ccc2N(C)[C@H]3CO)c1	none
CCS(=O)(=O)N1CC2(C1)CN(S(=O)(=O)c1ccccc1)[C@@H](CO)c1c2c2ccc(OC)cc2n1C	none
COc1ccc(NC(=O)N(C)C[C@@H]2OCc3ccccc3-c3c(n(C)c4ccccc34)C(=O)N([C@@H](C)CO)C[C@@H]2C)cc1	none (no result: C diff HTS)
CO[C@H]1CN(C)C(=O)c2cc(NC(C)=O)ccc2OC[C@H](C)N(CCC(F)(F)F)C[C@@H]1C	none (no result: C diff HTS)
C[C@H](CO)N1C[C@H](C)[C@H](CN(C)Cc2ccc(-c3ccccc3)cc2)Oc2c(NC(=O)c3ccc(-c4nccs4)cc3)cccc2C1=O	none
CN1C(=O)c2cc(NC(=O)C3CCOCC3)ccc2OC[C@H]2O[C@H](CC(=O)NC3CCCC3)CC[C@@H]21	none
C[C@@H]1CN([C@H](C)CO)C(=O)c2cc(NS(=O)(=O)c3ccc(F)cc3)ccc2O[C@@H]1CN(C)S(=O)(=O)c1ccc(F)cc1	none
COCC(=O)N1CC2(C1)CN(Cc1cccc(Cl)c1)[C@@H](CO)c1[nH]c3cc(OC)ccc3c12	Pf Dd2 growth -92
C[C@@H]1CCCCO[C@H](CN(C)S(=O)(=O)c2ccc(Cl)cc2)[C@@H](C)CN([C@@H](C)CO)C(=O)c2cc(NC(=O)Nc3ccccc3)ccc2O1	none (no result: C diff HTS)
COc1ccc(NC(=O)Nc2ccc3c(c2)CC(=O)N([C@@H](C)CO)C[C@@H](C)[C@@H](CN(C)CC2CCCCC2)O3)cc1	none
CO[C@@H]1CN(C)C(=O)c2ccc(NC(=O)c3nc4ccccc4s3)cc2OC[C@H](C)N(Cc2ccncc2)C[C@H]1C	none (no result: C diff HTS)
COc1ccc(S(=O)(=O)N(C)C[C@@H]2OCCCC[C@H](C)Oc3ccc(NC(=O)c4ccccc4)cc3C(=O)N([C@@H](C)CO)C[C@H]2C)cc1	Pf Dd2 growth -84
COc1ccc2c3c([nH]c2c1)[C@@H](CO)N(C(=O)Nc1ccc(F)cc1)CC31CCN(S(=O)(=O)c2cccc(C)c2)CC1	none
C[C@@H]1CCCCO[C@H](CN(C)C(=O)c2ccccc2)[C@@H](C)CN([C@@H](C)CO)C(=O)c2cc(NS(=O)(=O)c3cccs3)ccc2O1	none
CN1C(=O)c2cc(NC(=O)c3cccc(F)c3)ccc2OC[C@H]2O[C@H](CC(=O)NCc3ccccc3Cl)CC[C@H]21	none
COc1ccc2c3c([nH]c2c1)[C@@H](CO)N(Cc1ccccc1)CC31CN(C(=O)Cc2ccccc2)C1	Pf Dd2 growth -84
C[C@H]1CCCCO[C@@H](CN(C)CC2CCCCC2)[C@@H](C)CN([C@@H](C)CO)C(=O)c2cc(NC(=O)Nc3cccc4ccccc34)ccc2O1	Pf Dd2 growth -83.1
C[C@@H]1CN([C@H](C)CO)C(=O)c2cc(NC(=O)C3CC3)ccc2O[C@@H]1CN(C)CC1CCCCC1	none
C[C@H](CO)N1C[C@H](C)[C@@H](CN(C)C(=O)Nc2cccc3ccccc23)Oc2ccc(NC(=O)Nc3ccc(C(F)(F)F)cc3)cc2C1=O	Pf Dd2 growth -95.8
C[C@@H]1CN([C@H](C)CO)C(=O)c2cc(NC(=O)Nc3ccccc3)ccc2O[C@@H](C)CCCCO[C@@H]1CN(C)C(=O)Cc1ccccc1	none (no result: C diff HTS)
C[C@H]1CN([C@@H](C)CO)C(=O)c2cc(NC(=O)CCC(F)(F)F)ccc2O[C@@H]1CN(C)C(=O)NC1CCCCC1	none
O=C(c1ccccc1)N1CC2(C1)[C@@H](c1ccccc1)[C@@H](CO)N2CC1CC1	none
COc1ccc(NC(=O)Nc2ccc3c(c2)CC(=O)N([C@@H](C)CO)C[C@H](C)[C@@H](CN(C)C(=O)Nc2ccc(F)cc2)O3)cc1	Pf Dd2 growth -85
C[C@@H](NC(=O)C[C@H]1CC[C@@H](NC(=O)C2CCC2)[C@H](CO)O1)c1ccccc1	none (no result: C diff HTS)
C[C@H]1CN([C@@H](C)CO)S(=O)(=O)c2ccc(C#Cc3ccccc3)cc2O[C@@H]1CN(C)S(=O)(=O)c1cn(C)cn1	Pf Dd2 growth -87
C[C@@H]1CCCCO[C@@H](CN(C)C(=O)Nc2ccc(F)cc2)[C@H](C)CN([C@H](C)CO)C(=O)c2cc(NS(=O)(=O)c3ccc(Cl)cc3)ccc2O1	none (no result: C diff HTS)
C[C@@H]1CN([C@@H](C)CO)C(=O)c2cccc(NC(=O)C3CCOCC3)c2O[C@@H]1CN(C)Cc1ccc(C(=O)Nc2ccccc2N)cc1	none
O=C(C[C@@H]1CC[C@H](NC(=O)c2cnccn2)[C@@H](CO)O1)NCc1ccccc1F	none (no result: C diff HTS)
